# According to ChEMBL document CHEMBL4513216, “Probing the Open Global Health Chemical Diversity Library for Multistage-Active Starting Points for Next-Generation Antimalarials” (ACS Infect Dis, 2020):
# Hit rate of the full screen: of about 69,000 compounds, about 8,600 (12%) showed an effect of 50% or more. For the sample, strong results were picked, then their nearest neighbours and some compounds at random.
# System: Plasmodium berghei
# Assay: Screen against P. berghei liver stage (PbLuc), transformed with Luciferase, at 10uM
# Format: functional, HepG2
# Conditions: tested at 10 uM
row,SMILES,INHIBITION
1,CCN1CCCC(CNC(=O)C2(c3cc(C)cc(C)c3)CCC2)C1 (configuration not stated),51.1%
2,Cc1cc(C(=O)NCC2CCC3(CC2)OCCO3)[nH]n1,41.4%
3,CCCn1cc(NC(=O)c2cccc3cccnc23)ccc1=O,-1.04%
4,OC(CN(Cc1ccccc1)Cc1cccnc1)c1cccs1 (configuration not stated),57.2%
5,O=c1c(NCCNCCO)c(N2CCN(c3ccc(F)cc3)CC2)c1=O,23%
6,Cc1cc(CN2CCC(CNS(=O)(=O)c3ccc(C)s3)CC2)c(C)o1,49.7%
7,CC(=O)N1CCCC1c1cc(N2CCN(CC(C)(C)C)CC2)cc(C)n1 (configuration not stated),51.5%
8,CNC(=O)[C@H]1C[C@H]2CN(C(=O)NCCc3ccccc3)C[C@@H]1O2,19.5%
9,CN(Cc1ccccc1)S(=O)(=O)N1C[C@H](C2CC2)[C@@H](N)C1,-43.1%
10,CCc1ncc(C(=O)N2CCC(Nc3ccc(C)nn3)CC2)s1,-58.7%
11,Cc1noc(CN(Cc2ccco2)Cc2cccc3c2OCO3)n1,30.3%
12,CC(C)c1cc(NC(CO)CO)n2nccc2n1,33.2%
13,Cc1cc(-c2ccccc2C(=O)O)nc(C2CCCN(C(C)C)C2)n1 (configuration not stated),13%
14,CCc1nnc2ccc(N3CCN(S(=O)(=O)c4ccc(C)s4)CC3)nn12,10.1%
15,Cc1ccc(N2CCC3(CCN(Cc4csc(C)n4)CC3)CC2)nn1,58.7%
16,CCc1nccc(CN2CCC(CNC(=O)C3CCC(C)CC3)C2)n1 (configuration not stated),7.43%
17,CCn1nc(C)c(NC(=O)CN(C)C(C)c2ccon2)c1C (configuration not stated),-22.1%
18,O=C(NCCN1CCOCC1)c1ccc(-n2ccc3ccccc32)s1,63.2%
19,NC(=O)CSCCC(=O)NCC1CC1,-0.71%
20,CC(=O)NCCOc1c(Cl)cccc1Cl,22%
21,CCN(CC)Cc1ccc(C(=O)N2CCCC2c2cnn(C)c2)o1 (configuration not stated),57%
22,Cc1nn(C)c(C)c1-c1cnc(CC2CCNC2)cn1 (configuration not stated),-22.3%
23,CN1CCOC(CNCc2coc(-c3cccc(F)c3)n2)C1 (configuration not stated),57.8%
24,c1cc(CN2CCc3c(nnn3CC3CC3)C2COCC2CC2)co1 (configuration not stated),27.4%

row,SMILES,INHIBITION
1,Cc1cc(C(=O)N2CCCC2c2c(C)nn(C)c2C)no1 (configuration not stated),23.5%
2,CCc1nc(CCn2ccc3nc(OC)c(C#N)cc3c2=O)no1,32.3%
3,CCOC1COC2(CCN(CC3CCOCC3)CC2)C1 (configuration not stated),31.2%
4,CCN(CC)C(=O)N1CCN(CCc2ccncc2)CC1,15.5%
5,Cc1ccc(S(=O)(=O)Nc2ccc(=O)n(C)c2)c(Br)c1,77%
6,CCn1cnnc1CNC(=O)N1CCN(Cc2ccsc2)CC1,-63.3%
7,O=C(CN1CCCC(c2noc(C3CC3)n2)C1)N1CCCC1 (configuration not stated),15.6%
8,CC(C)CCn1cc(C(C(=O)O)N2CCSCC2)cn1 (configuration not stated),17.6%
9,CC(=O)N1CCc2c(nc(N(C)C)nc2NCc2cccs2)C1,61.9%
10,O=C(c1cccnc1N1CCN(CCO)CC1)N1CCCC1,43.6%
11,COc1cc(N2C[C@H]3CCC[C@@H](CN(C)C)[C@H]3C2)ncn1,32.2%
12,CN(CCNC(=O)c1ccnc(-n2ccnc2)c1)C1CC1,-3.83%
13,Cc1cc(C)c2[nH]c(C(=O)NCCN3CCOC3=O)c(C)c2c1,24%
14,Cn1cc(CN2CCCC(CCc3c(F)cccc3F)C2)cn1 (configuration not stated),30.5%
15,COc1ncc(-c2cc(-c3ccn(C)c3)nc(N)c2C#N)cn1,29.4%
16,O=C1CC2(CCN(Cc3ccc(C(F)(F)F)nc3)CC2)CN1,16.43%
17,COCC(C)NC(=O)CN1CCC(C)CC1 (configuration not stated),18.4%
18,Cc1nc2c(c(NCCc3nc4c(s3)CCCC4)n1)CCNCC2,25.8%
19,O=C1CC(c2ccccc2)c2snc(C(=O)O)c2N1 (configuration not stated),12.6%
20,CN1CC2(CCCN(c3nc(N)nc4c3CCCC4)C2)OC1=O (configuration not stated),45.6%
21,CCN(Cc1cccc2c1OCO2)C(=O)C(C)c1cccnc1 (configuration not stated),40.9%
22,OCCOc1cc(F)ccc1NCc1nc(-c2cccs2)no1,12.8%
23,COc1cc(N2CC[C@@H](OC)[C@@H]2Cc2ccccc2)ncn1,-30%
24,CCc1ccc(CNc2cc(N3CCCC3CO)ncn2)s1 (configuration not stated),49.1%

row,SMILES,INHIBITION
1,CN1CCCN(Cn2nc(-c3ccccc3F)ccc2=O)CC1,18.2%
2,CCC1=NN2C(=N)C(=Cc3cccn3-c3cccc(Cl)c3)C(=O)N=C2S1,73.7%
3,COc1ccc(Cl)cc1C(=O)N1CCCC(c2cc(C)[nH]n2)C1 (configuration not stated),-2.53%
4,CCc1cc(N(C)Cc2noc(CC(C)C)n2)ncn1,57.6%
5,O=C(Cc1cn2ccccc2n1)N1CCCC(n2cccn2)C1 (configuration not stated),21.5%
6,O=C(c1cscn1)N1CC[C@H]2[C@@H]1CCC(=O)N2c1ccccc1,55.5%
7,Cc1noc(C)c1CN(C)C(=O)C1CCCc2ccccc21 (configuration not stated),26.6%
8,CC1(C)CNC(=O)c2nc(CCN3CCOCC3)[nH]c2C1,-13%
9,c1cnc(-c2nc(CN3CCn4c(nnc4C4CC4)C3)cs2)nc1,-0.219%
10,CCc1nnsc1C(=O)N1CCCC(n2ccnc2C(C)C)C1 (configuration not stated),53.9%
11,COC1CCCOC12CCN(C(=O)NCCc1cccs1)CC2 (configuration not stated),-142%
12,Cc1cccnc1C(=O)N1CCCC(Cc2cncc3ccccc23)C1 (configuration not stated),-63.5%
13,O=C(c1ccncc1)N1CC[C@@H]2CN(C3CCOCC3)CCO[C@@H]2C1,23.1%
14,O=c1[nH]c(N2CCN(C3CC3)CC2)nc2c1cnn2-c1ccccc1,24.7%
15,N#Cc1ccc(CCC(=O)N2CCC(CN3CCOCC3)CC2)cc1,37.7%
16,COCC(=O)N1CCC2(CCN(Cc3ccc(C)cc3)CC2)CC1,10.5%
17,CSC(C)(C)CNC(=O)NC1CCN(CC(F)F)CC1,33.7%
18,Cc1nn(CCO)c(C)c1CNCc1cccnc1N(C)C,19.2%
19,O=C1N(CC2CC2)CCCC1(O)CN1CCc2[nH]ncc2C1 (configuration not stated),79.1%
20,Cc1ccccc1-n1ncc2c(=O)n(CCN3CCCCC3)cnc21,-51.1%
21,O=C(CN1CCc2sccc2C1)Nc1ccnc2ccnn12,82.2%
22,c1ccc(O[C@H]2CC[C@H]3[C@H]2OCCN3Cc2nccs2)nc1,6.8%
23,O=C(O)CSc1nnc(-c2cn[nH]c2)n1-c1ccccc1Cl,9.87%
24,O=C1CCC[C@]2(CN(S(=O)(=O)C3CCCCC3)C[C@H]2c2cccnc2)N1,-11.4%
